In the library only some 3.5% were active in any assay of this set; here they are far more common.
MITF inh: MITF inhibitors, primary screen, biochemical, AlphaScreen, human; Microphthalmia-associated transcription factor (Homo sapiens), O75030; AlphaScreen MITF homodimerization, bead proximity signal; inhibition, % at 2.6 µM; 650,000 compounds, 0.91% hits; AID 1259374, 2018; in the data active = inhibition above about 50%;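 also: 0% = vehicle wells with protein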
GPR151 activ: activators of human GPR151, primary screen, cell-based, PathHunter beta-arrestin, luminescence; G-protein coupled receptor 151 (Homo sapiens), Q8TDV0; PathHunter beta-arrestin GPR151 cells; activation, % at 11.2 µM; 650,000 compounds, 1% hits; AID 1508602, 2020; in the data active = activation above about 4.9%;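 also: 0% = median of compound wells and 100% = cells with positive control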
Target sequence (Q8TDV0 whole entry, looked up): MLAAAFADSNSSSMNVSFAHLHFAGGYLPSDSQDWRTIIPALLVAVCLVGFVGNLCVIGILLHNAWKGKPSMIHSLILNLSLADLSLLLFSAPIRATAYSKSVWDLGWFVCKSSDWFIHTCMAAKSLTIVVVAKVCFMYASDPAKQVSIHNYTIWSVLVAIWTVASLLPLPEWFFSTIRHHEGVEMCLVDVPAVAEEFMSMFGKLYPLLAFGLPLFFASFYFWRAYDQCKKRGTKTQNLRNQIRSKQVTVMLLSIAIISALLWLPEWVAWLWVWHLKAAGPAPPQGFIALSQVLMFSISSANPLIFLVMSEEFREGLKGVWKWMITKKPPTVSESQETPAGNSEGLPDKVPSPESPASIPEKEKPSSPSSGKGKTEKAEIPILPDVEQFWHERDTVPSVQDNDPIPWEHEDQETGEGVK
TEAD-YAP block: TEAD-YAP interaction inhibition, primary screen, TEAD-YAP interaction inhibitor project, luminescence, HEK-TIYL cells; TEAD-Gal4/YAP UAS-luciferase luminescence; inhibition, % at 9.12 µM; 640,000 compounds, 1.4% hits; AID 1259422, 2018; in the data active = inhibition above about 32%;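 also: 0% = median of test compound wells and 100% = reference inhibitor wells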
FBW7 act: FBW7 E3 ligase activators, primary screen, biochemical, AlphaScreen, human; 650,000 compounds, 0.13% hits; normalized activity (activation), % at 26.1 µM; AID 1259310, 2017; AlphaScreen FBW7–phospho-cyclin E peptide binding, activator screen; F-box/WD repeat-containing protein 7 (Homo sapiens), Q969H0; in the data active = normalized activity above about 1.9%;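 also: purified mutant Fbw7 with reduced substrate affinity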
Starred values were filed as active, the others as inactive; / = no result shown.

SMILES	MITF inh	GPR151 activ	TEAD-YAP block	FBW7 act
O=C1C(=O)N(c2cccc(C(F)(F)F)c2)C(c2ccc(Br)cc2)/C1=C(\O)c1ccccc1 (stereo unspecified)	-5.2	-0.2	-10.3	0.1
O=c1cc(O)cc(/C=C/c2ccc(O)c(O)c2)o1	86.3*	0.7	-5.3	-0.2
COc1cc(NC(=O)c2csc(-c3cccc(C(C)=O)c3)n2)cc(OC)c1OC	12.8	-1.5	29.6	0.3
Cc1c(C(=O)NC(=S)Nc2ccc3oc(-c4ccc(Cl)cc4)nc3c2)oc2ccccc12	-11.8	3.0	-0.4	0.1
CCN(CC)S(=O)(=O)c1cc(C(=O)Oc2cccc(NC(=O)c3ccc([N+](=O)[O-])cc3)c2)ccc1C	6.0	-0.6	35.6*	-0.1
O=C(NC(=S)Nc1ccc2oc(-c3ccccc3)nc2c1)c1cncc(Br)c1	3.7	0.3	-3.0	0.1
COc1ccc(NS(=O)(=O)c2ccc(Oc3ccccc3OC)cc2)cc1	6.8	-0.3	33.2*	0.3
Nc1ccc(S(=O)(=O)NCc2ccncc2)cc1	-7.6	-0.5	1.2	0.6
COc1ccc([N+](=O)[O-])cc1C1NN=C(c2ccccc2)S1 (stereo unspecified)	2.9	3.5	-30.0	0.0
COc1ccc(NC(=O)c2ccc3c(c2)OCCO3)cc1	-2.7	-5.0	74.7*	-0.3
O=C(NCCCN1CCCCCC1)c1ccc2c(=O)n(Cc3ccc(Cl)cc3)c(=S)[nH]c2c1	-0.8	0.1	-0.7	0.5
Cn1c(Nc2nc(NC3CC3)c3ncn(-c4ccsc4)c3n2)nc2ccccc21	9.3	-1.0	58.6*	0.1
Cc1cnc(Nc2ccncn2)nc1NCc1cccc(C(F)(F)F)c1	-6.2	-0.5	29.4	0.0
COC(=O)COc1ccc(S(=O)(=O)Nc2cccc(Br)c2)cc1Cl	2.1	0.2	-5.6	0.0
CC(=O)c1ccccc1OCc1ccccc1C	7.2	0.2	5.2	2.6*
Cc1ccc2nc(-c3ccc(C)c(N)c3)oc2c1	11.0	-8.0	54.6*	0.7
Nc1cccc(-c2cnn3c(N4CCN(c5ccccn5)CC4)ccnc23)c1	-3.0	-0.1	-4.0	0.0
NC(=O)c1ccc(NC(=O)CSc2nnc(-c3ccc(Cl)cc3)n2N)cc1	2.5	0.2	5.5	0.0
COC(=O)c1c(N)sc(C(=O)Nc2cccc(Cl)c2)c1C	-2.4	-5.6	71.7*	0.0
O=C(Nc1cc2ccccc2oc1=O)c1ccc(Br)cc1	-12.7	-0.2	-25.9	-0.1
COc1ccc(/C(C)=N/Nc2nc(-c3cccnc3)nc3ccccc23)cc1OC	24.1	-2.3	33.4*	0.3
Cc1ccc(/C=C/C(=O)Nc2nccs2)cc1	18.4	-7.3	69.2*	-0.1
NC(=O)c1ccccc1N=Cc1cccc(Cl)c1Cl	4.2	-0.8	54.3*	0.9
O=C(/C=C/c1ccc2c(c1)OCO2)Nc1ccccc1C(=O)O	20.3	-6.7	46.7*	0.0
O=C(O)c1n[nH]c2c1CCCC2	5.0	-0.8	-8.1	-0.1
SMILES	MITF inh	GPR151 activ	TEAD-YAP block	FBW7 act
COc1ccc(N=C2O/C(=C\c3sc(=S)n(CC4CCCO4)c3O)N=C2C#N)cc1 (stereo unspecified)	51.7*	-1.4	9.1	-0.5
CCOc1ccc2nc(NC(=O)C(C)(C)CC)sc2c1	-8.2	0.1	40.8*	-0.2
Cc1ccc(C2(O)CC3CCC(C2)N3c2cc(C)nc(N)n2)cc1 (stereo unspecified)	-18.6	-1.2	8.1	0.1
Cc1ccc(C(=O)Nc2ccc3c(c2)OCO3)cc1	7.7	-4.6	44.3*	0.0
COc1ccc(/C=N/NC(=O)c2cn(C)c3ccccc23)cc1O	5.9	-0.4	32.7*	0.1
COc1ccc(CNc2nc3ccc(-c4ccncc4)cc3s2)cc1	30.4	-0.4	-39.6	60.2*
COc1ccc2oc(=O)c(C(=O)Nc3cc(C)ccn3)cc2c1	-5.0	1.4	33.9*	-0.1
COc1ccc(CC(=O)Nc2ccc(-c3nnc(-c4ccccc4)o3)cc2)cc1OC	21.7	-0.7	-16.0	0.2
Fc1cc(-c2nc(Nc3ccc(Cn4ccnc4)cc3)ncc2F)cc(N2CCOCC2)c1	4.3	0.1	89.4*	-0.1
CC(C)(C)NC(=O)COC(=O)c1c(Cl)cccc1Cl	10.2	2.1	-6.5	0.2
CCOCCOC(=O)c1ccc(NC(=O)c2ccc(C(C)(C)C)cc2)cc1	2.6	0.2	68.6*	0.3
CCCCC1=NN2C(=N)/C(=C/c3cc(C)n(-c4ccccc4)c3C)C(=O)N=C2S1	10.0	-0.9	1.6	0.1
CCCCC1=NN2C(=N)/C(=C/c3cccc(OS(C)(=O)=O)c3)C(=O)N=C2S1	4.9	1.1	1.0	-0.1
CCOC(=O)C(C)(N)Cc1ccc(O)c(O)c1 (stereo unspecified)	14.7	3.2	3.1	-0.1
COc1cccc(C(=O)NCc2nnc(SCC(=O)Nc3nccs3)n2-c2cccc(C(F)(F)F)c2)c1	7.2	-1.4	-3.2	0.4
O=C(Nc1ccc(Nc2cc(-n3ccnc3)ncn2)cc1)c1ccccc1Cl	-2.9	1.0	40.6*	-0.1
COc1ccc(C(=O)Nc2cccc(-c3nc4cc(Cl)ccc4o3)c2C)cc1[N+](=O)[O-]	1.1	0.0	-10.8	-0.1
O=C1c2cccc([N+](=O)[O-])c2C(=O)N1C1CCCCCCC1	17.0	-0.7	14.7	0.2
O=C(Nc1nnc(S(=O)(=O)N2CCOCC2)s1)C1CCCCC1	2.0	0.1	8.2	-0.1
Cc1nc(SCC(=O)OCc2ccccc2)c(C#N)c(-c2cccc(Cl)c2)c1C(=O)Nc1ccccc1	1.2	-0.6	-5.9	-0.1
Cc1cc(I)cnc1NC(=O)C(C)(C)C	23.7	-0.5	4.8	-0.1
CC1(C)Cc2c(sc(NC(=O)c3ccccc3)c2C(=O)O)CO1	4.2	-4.5	46.5*	-0.1
Cc1ccccc1N1CC(C(=O)Nc2ccc(F)cc2)CC1=O (stereo unspecified)	-8.7	0.8	-6.0	0.1
c1cc(-c2ccnc(Nc3ccc(-n4cnc(-c5ccncc5)n4)cc3)n2)cc(N2CCOCC2)c1	-12.7	-0.7	19.6	-0.2
COc1cccc(CNCc2c(C(=O)O)c(C)n(Cc3ccc(F)cc3)c2C)c1	21.0	1.8	-1.9	-0.2
Nc1cccc(-c2nc(N)c3ncn(-c4ccsc4)c3n2)c1	3.4	0.4	54.3*	0.2
CCNC(=O)c1ccc(-c2ccccc2)cc1	1.1	-1.3	-32.9	-0.1
OC[C@@H]1CCCN1c1ccnc2c(-c3ccc(Cl)cc3)cnn12	19.5	-1.3	85.1*	-0.2
O=C(/C=C/c1ccc(F)cc1)N1CCN(Cc2ccccc2)CC1	-6.7	0.0	-25.6	-0.1
O=C(Cc1cn(-c2ccc(NCCCN3CCCC3=O)nn2)c2ccccc12)NCc1ccccc1	8.1	3.6	-4.5	-0.1
